# PubChem BioAssay (EPA / NIEHS)
# Several values for one entry are separate records, joined by “and”; a condition that tells them apart may be missing. Equal entries are not always repeated. Inconclusive results are not listed. Activity calls are given as the source filed them. The calls were made as follows, unless noted: active = hit-call score of the fitted dose curve at least 0.9, where 1 is the maximum; inactive = score below 0.9.
# Experiments:
# [1] = CCTE_Deisenroth_5AR_NBTE_donor: CCTE's 5alpha-reductase NanoBRET Target Engagement Assay […], Deisenroth Lab (AID 2284319); settings: actives raise or lower the signal
# In short: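 In this secondary endpoint, donor luminescence from SRD5A2-NanoLuc in transfected HEK293T flags artifacts. Test chemical (10 nM - 29.9 uM) is present five hours, tracer the last two; mock-tracer wells run plate-matched; data fitted bidirectionally against DMSO.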
# [2] = CCTE_Deisenroth_5AR_NBTE_acceptor: CCTE's 5alpha-reductase NanoBRET Target Engagement Assay - Autofluorescence Screen, Deisenroth Lab (AID 2284321); settings: actives raise or lower the signal;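 also: compound fluorescence in the acceptor channel under 460 nm excitation flags autofluorescence artifacts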
# In short: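 Autofluorescence check: ToxCast chemicals, nominal 100 uM, excitation 460 nm, n=3 runs. Acceptor fluorescence endpoint, bidirectional fit relative to DMSO. Parent assay in HEK293T, 5 h post-dose.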
# SRD5A2 (gene 6716) = test: CCTE_Deisenroth_5AR_NBTE_ratio: CCTE's 5alpha-reductase NanoBRET Target Engagement Assay - Ratio, Deisenroth Lab (AID 2284322); settings: actives raise or lower the signal
# Method: CCTE_Deisenroth_5AR NBTE (5alpha-reductase NanoBRET Target Engagement Assay) is a cell-based, single-readout assay that uses HEK293T, a human kidney cell line, with measurements taken at 5 hours after chemical dosing in a 384 well plate. This assay includes a primary and secondary screen as well as an autofluorscence screen.CCTE_Deisenroth_5AR NBTE_ratio is one of four assay components calculated from the CCTE_Deisenroth_5AR NBTE assay. It is designed to measure the ratio of target acceptor fluorophore resonance to donor bioluminescent signals.Data from the assay component CCTE_Deisenroth_5AR NBTE_ratio was analyzed into 1 assay endpoint. This assay endpoint, CCTE_Deisenroth_5AR NBTE_ratio, was analyzed with bidirectional fitting relative to DMSO as the negative control and baseline of activity. Using a type of inducible reporter, gain or loss-of-signal activity can be used to understand changes in 5alpha-reductase catalytic function. Furthermore, this assay endpoint can be referred to as a primary readout. To generalize the intended target to other relatable targets, this assay endpoint is annotated to the misc protein intended target family, where the subfamily is 5-alpha reductase.
# For transient expression of the SRD5A2-NanoLuc fusion protein, HEK293T cells are reverse transfected with pNLF1-C-SRD5A2 expression vector and incubated for 20 hours to facilitate fusion protein expression. For assay setup, 384-well non-binding surface (NBS) microplates are pre-dispensed with test chemical across an 8-point concentration series (10 nM - 29.9 uM) with two technical replicates per run. Cell suspensions are dispensed into the microplates and incubated with test chemical for a duration of three hours. Following pre-incubation with test chemical, the testosterone tracer is dispensed into each well and incubated an additional two hours. The total incubation period with test chemical is five hours, with testosterone tracer added the final two hours to reach target engagement equilibrium. For the NanoBRET endpoint measurements, a solution of Nano-Glo substrate and extracellular NanoLuc inhibitor solution is added to each test well and immediately scanned on a plate reader configured with multichromatic emission settings for donor luminescence ([…]) and acceptor fluorescence ([…]). DMSO solvent controls are included as baseline control. Plate-matched samples are run with mock tracer conditions or testosterone tracer to discriminate any potential non-specific substrate interference.
# IYD (gene 389434) = test: CCTE_GLTED_hIYD: CCTE's human Iodotyrosine Deiodinase (xIYD) Inhibition Assay, Great Lakes Toxicology and Ecology Division (GLTED) Lab (AID 2284317; active = hit-call score of the fitted dose curve at least 0.9, where 1 is the maximum;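 also: cell-free human IYD enzyme made in baculovirus insect cells; iodide freed from monoiodotyrosine measured by cerium arsenite color change at 420 nm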)
# In short: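 Absorbance change at 420 nm from the iodide-catalysed cerium-arsenic reaction reports free iodide released by human IYD from monoiodotyrosine. Enzyme, substrate and chemical are incubated 3 h; loss of signal is fitted relative to DMSO baseline.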
# TTR (gene 7276) = test: CCTE_GLTED_hTTR_0.5uM: CCTE's human Transthyretin (hTTR) Inhibition Assay, with 0.5uM TTR, Great Lakes Toxicology and Ecology Division (GLTED) Lab (AID 2284320)
# In short: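 Cell-free displacement assay in which human TTR at 0.5 uM was incubated with test chemical for 2 h. Displacement of the ANSA probe was read by fluorescence at 380 nm excitation/475 nm emission. Loss of signal was fitted in the positive direction versus DMSO.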
# [3] = CCTE_Mundy_HCI_iCellGluta_NOG_NeuriteLength: CCTE's Neurite Outgrowth Assay in iCellGluta cells for Neurite Length, Mundy Lab (AID 2284318; active = hit-call score of the fitted dose curve at least 0.9, where 1 is the maximum)
# In short: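 Automated high-content imaging of betaIII-tubulin (Alexa Fluor-488) and Hoechst-stained cells gave neurite length, normalized to the DMSO baseline.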
# [4] = VALA_TUBIPS_Antagonist_TubuleLength: VALA Sciences human iPS-derived Endothelial Tubule Formation (TUBIPS) Antagonist Assay (AID 2284313; active = hit-call score of the fitted dose curve at least 0.9, where 1 is the maximum)
# Method: VALA_TUBIPS_Agonist is a cell-based, multiplexed assay that uses human iPS-derived endothelial cells (iPSC). Measurements were taken 72 hours after chemical dosing in a 96-well plate.VALA_TUBIPS_Antagonist_TubuleLength is the one of two assay components measured from the VALA_TUBIPS_Antagonist assay. It is designed to make measurements of tubulogenesis, a form of morphology reporter, as detected with fluorescence intensity signals by HCS Fluorescent Imaging technology. This VALA_TUBIPS_Antagonist assay was designed to detect chemical suppression of tubulogenesis, i.e. antagonism.Data from the assay component VALA_TUBIPS_Antagonist_TubuleLength was analyzed at the endpoint, VALA_TUBIPS_Antagonist_TubuleLength, in the positive analysis fitting direction relative to DMSO as the negative control and baseline of activity. Using a type of morphology reporter, loss-of-signal activity can be used to understand developmental effects. To generalize the intended target to other relatable targets, this assay endpoint is annotated to the neurodevelopment intended target family, where the subfamily is tubulogenesis.
# This HUVEC-HDF assay was designed to detect chemical suppression of tubulogenesis, i.e. antagonism. […]
# [5] = VALA_TUBHUV_Antagonist_TubuleLength: VALA Sciences human Umbilical Vein Endothelial Tubule Formation (TUBHUV) Antagonism Assay (AID 2284325; active = hit-call score of the fitted dose curve at least 0.9, where 1 is the maximum)
# In short: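 HUVEC–HDF co-culture (1:3) pre-grown 3 days with 10 ng/ml VEGF, then 3 days with compound plus VEGF. Fixed, nuclear and CD31 stained; total tubule length by imaging versus 0.1% DMSO; suramin 100 uM positive control.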
# [6] = IUF_NPC2-5_viability_120hr: Viability Assessment at 120 hours in the Leibniz Research Institute for Environmental Medicine (IUF) Neural Progenitor Cell Migration and Differentiation Assay (NPC2-5) (AID 2284312)
# In short: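 Alamar blue resorufin fluorescence read after 5 days of differentiation, with compound present from day 0 and replenished at day 3. Primary hNPC spheres on laminin-coated plates, 37C; seven concentrations plus solvent control, fitted against DMSO.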
# [7] = TAMU_PeakParms_SingleDonor1434_Asystole: Texas A&M University (TAMU) 1.5-hr Human Induced Pluripotent Stem Cell (iPSC)-derived Cardiomyocytes Calcium (Ca+2) Flux Assay for Cardiotoxicity: Asystole (quiescence of beating) (AID 2284328; active = hit-call score of the fitted dose curve at least 0.9, where 1 is the maximum)
# Method: TAMU_PeakParms is a cell-based, multiplexed-readout assay that uses iPSC-derived cardiomyocytes with measurements taken at 1.5 hours after chemical dosing in a microplate: 384-well plate.TAMU_PeakParms_SingleDonor1434_Chronotopy is a phenotype derived from the peak.freq.avg parameter and uses an EC95 as its POD (95% decrease in beat rate, compared to controls). Peak.Freq.Avg measures the average peak frequency, in beats per second, using Fluorescence intensity as a functional reporter from Calcium (Ca+2) flux assay technology. There is no preprocessing performed on the data used to model this phenotype.Data from the assay component TAMU_PeakParms_SingleDonor1434_Asystole was analyzed into 1 assay endpoint. This assay endpoint, TAMU_PeakParms_SingleDonor1434_Asystole, was analyzed in the positive analysis fitting direction relative to DMSO as the negative control and baseline of activity. Using a type of functional reporter, loss-of-signal activity can be used to understand changes in the cardiac function. To generalize the intended target to other relatable targets, this assay endpoint is annotated to the cardiomyocyte function intended target family, where the subfamily is cessation of beating.
# Each test compound from the chemical master plates was transferred into new tissue culture-treated 384-well microplates using acoustic dispensing (Labcyte Echo 550, Beckman Coulter, Indianapolis, IN) in amounts that would result in 5x concentrations (1, 5, 50, 500 uM) in the working plate in a final volume of 50 uL. Chemicals were randomly divided into 16 separate 384-well plates for screening such that the outer-most wells were left empty (308 wells were used on each plate). Fifteen of the plates contained unique test chemicals (n = 65 chemicals, 4 concentrations, one replicate each), positive controls (n = 10 chemicals, one concentration, 3 replicates each), vehicle (0.5% DMSO, n = 12), and media-only (n = 6) wells. […]
smiles,measurement,setting,value
CCC(C)c1cc([N+](=O)[O-])cc([N+](=O)[O-])c1O (stereo unspecified),AC50,[1],29.4 µM (active)
same,AC50,[2],9.91 µM (active)
same,AC50,SRD5A2 (gene 6716),53.3 µM (active)
O=C(O)C(F)(F)C(F)(F)C(F)(F)C(F)(F)C(F)(F)C(F)(F)C(F)(F)C(F)(F)C(F)(F)F,AC50,IYD (gene 389434),95.5 µM (active) and 50.9 µM (active)
same,AC50,TTR (gene 7276),721 nM (active)
Clc1ccc(C(c2ccccc2Cl)C(Cl)(Cl)Cl)cc1 (stereo unspecified),outcome,[1],inactive
same,outcome,[2],inactive
same,AC50,SRD5A2 (gene 6716),50 µM (active)
CC#Cc1cc(C)nc(Nc2ccccc2)n1,outcome,IYD (gene 389434),inactive
CCCCCCCCCC[N+](C)(C)CCCCCCCCCC,AC50,IYD (gene 389434),63.9 µM (active)
same,AC50,[1],5.89 µM (active)
same,AC50,[2],4.7 µM (active)
same,AC50,SRD5A2 (gene 6716),10.3 µM (active)
CCCCCCCCCc1ccc(O)cc1,AC50,IYD (gene 389434),24.1 µM (active)
NS(=O)(=O)C(F)(F)C(F)(F)C(F)(F)C(F)(F)C(F)(F)C(F)(F)C(F)(F)C(F)(F)F,AC50,IYD (gene 389434),46.1 µM (active)
same,outcome,[3],inactive
same,AC50,TTR (gene 7276),807 nM (active)
CC(C)(c1ccccc1)c1ccc(O)cc1,outcome,[1],inactive
same,outcome,[2],inactive
same,outcome,SRD5A2 (gene 6716),inactive
Oc1ccc(C(c2ccc(O)cc2)(C(F)(F)F)C(F)(F)F)cc1,outcome,[4],inactive
same,outcome,[5],inactive
CO/C=C(/C(=O)OC)c1ccccc1COc1cccc(C(F)(F)F)n1,AC50,[6],6.8 µM (active)
same,AC50,[3],5.9 µM (active)
ClC1=C(Cl)[C@]2(Cl)[C@@H]3[C@@H]4C[C@@H]([C@H]5O[C@@H]45)[C@@H]3[C@@]1(Cl)C2(Cl)Cl,outcome,[7],inactive
ClC(Cl)=C(c1ccc(Cl)cc1)c1ccc(Cl)cc1,outcome,[1],inactive
same,outcome,[2],inactive
same,outcome,SRD5A2 (gene 6716),inactive
COc1ccc(O)c(C(C)(C)C)c1,outcome,[3],inactive
Cc1cc(-c2ccc(N)c(C)c2)ccc1N,outcome,[1],inactive
same,outcome,[2],inactive
same,AC50,SRD5A2 (gene 6716),50 µM (active)
O=S(=O)(O)C(F)(F)C(F)(F)C(F)(F)C(F)(F)F,outcome,[6],inactive
same,outcome,[3],inactive
same,AC50,TTR (gene 7276),788 nM (active)
O=C(O)C(F)(F)C(F)(F)C(F)(F)C(F)(F)C(F)(F)C(F)(F)C(F)(F)C(F)(F)F,AC50,IYD (gene 389434),91.2 µM (active)
same,AC50,TTR (gene 7276),435 nM (active)
O=C(O)C(F)(F)C(F)(F)C(F)(F)C(F)(F)C(F)(F)F,AC50,TTR (gene 7276),1460 nM (active)
c1cc2ccc3cccc4ccc(c1)c2c34,outcome,[7],inactive
O=S(=O)(O)C(F)(F)C(F)(F)C(F)(F)C(F)(F)C(F)(F)C(F)(F)F,outcome,[6],inactive
same,outcome,[3],inactive
same,AC50,TTR (gene 7276),455 nM (active) and 190 nM (active)
CCOP(=S)(OCC)SCSC(C)(C)C,outcome,[6],inactive
same,outcome,[3],inactive
C=CC(N)=O,outcome,[6],inactive
same,outcome,[7],inactive
